USP8 block: inhibitors of human USP8 deubiquitinase | hit rate 4.2% among 47,000 | AID 1645853, 2021 | inhibition, % at 20 µM | purified USP8, Ub-rhodamine cleavage fluorescence, 30 min
OTUD3 block: inhibitors of human OTUD3 deubiquitinase; purified OTUD3, Ub-rhodamine fluorescence, 2 h; inhibition, % at 25 µM; hit rate 0.7% among 47,000
USP7 inh: inhibitors of human USP7 deubiquitinase; purified USP7, Ub-rhodamine cleavage fluorescence; hit rate 0.3% among 47,000; inhibition, % at 20 µM; Ubiquitin carboxyl-terminal hydrolase 7 (Homo sapiens), Q93009
USP10 inh: inhibitors of human USP10 deubiquitinase. hit rate 1.1% among 47,000. purified USP10, Ub-rhodamine fluorescence, 60 min. inhibition, % at 20 µM. Ubiquitin carboxyl-terminal hydrolase 10 (Homo sapiens), Q14694
UCHL1 inh: inhibitors of human UCHL1 deubiquitinase; AID 1645859, 2021; inhibition, % at 20 µM; Ubiquitin carboxyl-terminal hydrolase isozyme L1 (Homo sapiens), P09936; purified UCHL1, Ub-rhodamine cleavage fluorescence; hit rate 0.2% among 47,000
Target sequence (P09936 whole entry, looked up): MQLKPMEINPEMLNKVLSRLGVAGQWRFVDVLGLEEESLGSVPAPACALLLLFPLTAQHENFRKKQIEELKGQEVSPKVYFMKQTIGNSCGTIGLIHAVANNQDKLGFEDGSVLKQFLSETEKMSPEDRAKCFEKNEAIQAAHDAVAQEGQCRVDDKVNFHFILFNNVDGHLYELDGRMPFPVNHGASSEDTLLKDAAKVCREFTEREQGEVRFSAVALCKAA
USP28 block: inhibitors of human USP28 deubiquitinase; hit rate 3% among 47,000; Ubiquitin carboxyl-terminal hydrolase 28 (Homo sapiens), Q96RU2; inhibition, % at 25 µM; AID 1645857, 2021; purified USP28, Ub-rhodamine cleavage fluorescence, 30 min
* marks the source's active call; other numbers are inactive results. An excerpt weighted towards active compounds, which were near 6.8% of everything screened. No stated cut-off is given here; in the data, active means inhibition above about 30%; inactive means the rest.

SMILES	USP8 block	OTUD3 block	USP7 inh	USP10 inh	UCHL1 inh	USP28 block
CC(C(=O)Nc1ccc(F)cc1)n1cnc2nc(N3CCCCC3)ncc2c1=O (centres undefined)	32.3*	-56.7	-6.8	-4.3	-1.4	-94.9
CCCCCCCC1OC(=O)Cc2cc(O)c(O)c(O)c21 (centres undefined)	76.9*	91.6*	74.9*	81.8*	63.4*	94.0*
O=C(Nc1ccc(Cl)cc1Cl)c1ccn(COc2ccccc2F)n1	20.2	11.6	5.1	0.4	0.3	17.6
COc1ccc(-c2nc(-c3nnn(Cc4ccc(F)cc4)c3C)no2)c(OC)c1	59.6*	27.1	3.9	10.8	2.9	39.8*
CCC(C(=O)Nc1ccc(-c2nc3cccnc3s2)cc1)c1ccccc1 (centres undefined)	36.3*	-41.0	4.5	1.2	-2.1	-56.8
COc1ccc(C2CC(c3ccccc3O)=NC3(CCN(C(C)=O)CC3)N2)cc1 (centres undefined)	25.1	0.1	-7.6	-5.2	-0.7	8.2
O=C(Cn1c(=O)n(-c2ccc(F)cc2)c2ncccc21)NCc1ccccc1	37.2*	6.7	5.9	6.7	1.5	23.3
Cc1noc(C)c1CC(=O)Nc1nnc(-c2ccc(C(C)C)cc2)s1	32.0*	-7.9	0.8	5.0	-4.3	-13.9
Cc1cc(OCCOCCN2CCN(C)CC2)cc(C)c1Cl	-7.4	0.0	-6.2	-0.2	0.6	33.2*
O=C1Nc2ccc(S(=O)(=O)NCCCCCCNS(=O)(=O)c3ccc4c5c(cccc35)C(=O)N4)c3cccc1c23	-20.2	-54.5	7.7	-4.0	-7.6	37.9*
O=C1c2[nH]nc(-c3ccccc3O)c2C(c2ccc(O)cc2)N1Cc1ccncc1 (centres undefined)	19.6	-3.9	7.7	5.4	0.1	-11.3
CC1OC2CC(O)C1(O)C1=C2C(=O)c2c(O)c3c(c(O)c2C1=O)[C@H](C)O[C@H]1CC(=O)O[C@@H]31 (some centres undefined)	-71.2	-7.3	-27.1	-10.0	-4.2	11.5
COc1ccc(CCn2cnc3c4ccccc4n(C)c3c2=O)cc1OC	13.1	4.3	3.8	-2.9	3.3	67.2*
Cc1ccc2c(Nc3ccccc3)c(-c3nc(C4CC4)no3)cnc2n1	-5.8	-20.9	-22.2	-2.0	-6.7	47.7*
Cc1noc(C)c1CC(=O)Nc1ccc(C(F)(F)F)cc1	-0.4	-0.4	-1.3	-0.4	-2.2	0.0
COc1cc(C2C(C(C)=O)N3c4ccccc4C=CC3C23C(=O)c2ccccc2C3=O)cc(OC)c1OC (centres undefined)	-7.7	-171.6	-135.9	-4.5	-150.4	-166.1
c1ccc2c(-c3nc(C4CC4)no3)nnc(NC3CCCC3)c2c1	13.6	21.7	3.8	9.0	5.3	35.7*
CCc1ccc(NC(=O)Cn2c(=O)n(C)c(=O)c3nscc32)cc1	3.5	5.2	-2.2	-3.2	9.2	24.2
Cc1cccc(CC(=O)Nc2c(C)nc3sccn3c2=O)c1	-13.5	1.6	0.1	1.3	-1.2	-6.9
CCCCOC(=O)c1ccc(NC(=O)C(=O)CC(=O)c2ccc(OC)cc2)cc1	77.3*	-20.1	-5.2	7.2	-1.7	-26.5
Cc1ccc(NC(=O)c2cn(-c3ncccc3-c3nc(C)no3)cn2)c(C)c1	1.6	-11.9	-3.0	-1.2	-2.0	-10.3
CCOC(=O)N1CCC(NC(=O)c2cc(C(=O)Nc3ccc(S(=O)(=O)N4CCCCC4)cc3)ccc2CO)CC1	-11.8	39.3*	8.2	31.8*	5.9	41.9*
CCCn1c(=O)c(-c2ccc(C(=O)NCc3ccc(OC)cc3)cc2)nc2cccnc21	64.9*	22.7	30.7*	33.3*	4.6	13.1
COc1cc(O)cc2c1C(=O)OC(C)CCCC(O)CCC2 (centres undefined)	-7.3	-6.6	1.2	-5.7	-4.2	-12.9
O=C(NCc1ccc2c(c1)OCO2)c1cc2c(s1)CCC2	79.0*	21.9	8.7	47.3*	38.5*	44.1*
O=C(Cn1c(=O)n(Cc2ccc3c(c2)OCO3)c(=O)c2ccccc21)c1ccccc1	36.1*	8.8	3.9	-0.3	2.2	12.4
COc1cc(N)c(Cl)cc1C(=O)OCC(=O)c1ccc2c(c1)OCCO2	-3.3	1.0	-43.7	5.0	8.4	54.5*
COc1cccc(-c2noc(-c3c(O)c4ccccc4[nH]c3=O)n2)c1	2.1	5.8	2.1	2.1	-2.6	4.6
